Test results published in PubChem BioAssay (NCI).
This is part of a sample that, as a whole, favours compounds with a hit. Of some 83,000 tested, about 20% had one in any assay.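 48-hour exposure, single concentration, 96-well plates; percent growth endpoint where 0 means no net growth. Active: below 10.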 Active and inactive are the calls of the source.

Tests used:
Test in all cases: NCI-60 one-dose screen, 48 h (100 = growth as untreated, 0 = no growth, -100 = all killed)
Details in all cases: 10 µM unless noted
HCT-15 colon = tested on: HCT-15 colon
HT29 colon = tested on: HT29 colon
SNB-75 CNS = tested on: SNB-75 CNS
SNB-19 CNS = tested on: SNB-19 CNS
U251 CNS = tested on: U251 CNS
PC-3 prostate = tested on: PC-3 prostate
SK-MEL-5 melanoma = tested on: SK-MEL-5 melanoma
UACC-62 melanoma = tested on: UACC-62 melanoma
LOX IMVI melanoma = tested on: LOX IMVI melanoma
SK-MEL-28 melanoma = tested on: SK-MEL-28 melanoma
SK-MEL-2 melanoma = tested on: SK-MEL-2 melanoma
EKVX NSCLC = tested on: EKVX NSCLC
SN12C renal = tested on: SN12C renal
UO-31 renal = tested on: UO-31 renal
TK-10 renal = tested on: TK-10 renal
ACHN renal = tested on: ACHN renal
CAKI-1 renal = tested on: CAKI-1 renal
CCRF-CEM leukemia = tested on: CCRF-CEM leukemia
MOLT-4 leukemia = tested on: MOLT-4 leukemia

Measured: growth

Cc1c(C(=O)NCCC(=O)NO)sc2ncnc(Nc3ccc(F)c(Cl)c3)c12
inactive: HCT-15 colon 102% | HT29 colon 104% | SNB-75 CNS 97.5% | SNB-19 CNS 98.9% | U251 CNS 102% | PC-3 prostate 104% | SK-MEL-5 melanoma 102% | UACC-62 melanoma 102% | LOX IMVI melanoma 98.8% | SK-MEL-28 melanoma 112% | SK-MEL-2 melanoma 101% | EKVX NSCLC 99.4% | SN12C renal 103% | UO-31 renal 84.8% | TK-10 renal 107% | ACHN renal 102% | CAKI-1 renal 96.6% | CCRF-CEM leukemia 105% | MOLT-4 leukemia 115%

O=S(=O)(NCCNc1nccc(-c2c(-c3cccc(F)c3)nc3sccn23)n1)c1ccccc1
inactive: HCT-15 colon 25.8% | HT29 colon 23.2% | SNB-75 CNS 71.5% | SNB-19 CNS 55.9% | U251 CNS 44% | PC-3 prostate 33.1% | SK-MEL-5 melanoma 19.1% | UACC-62 melanoma 24.9% | LOX IMVI melanoma 36.3% | SK-MEL-28 melanoma 54.3% | SK-MEL-2 melanoma 51.8% | EKVX NSCLC 53.3% | SN12C renal 40.3% | UO-31 renal 15.4% | TK-10 renal 59.5% | ACHN renal 26% | CAKI-1 renal 39.1% | CCRF-CEM leukemia 33.6% | MOLT-4 leukemia 16.6%

COc1ccc(NC(N)=NCCCOc2ccc(F)cc2)cc1
inactive: HCT-15 colon 92.2% | HT29 colon 36.6% | SNB-75 CNS 81.9% | SNB-19 CNS 81.5% | U251 CNS 85.7% | PC-3 prostate 66.8% | SK-MEL-5 melanoma 28% | UACC-62 melanoma 87.8% | LOX IMVI melanoma 89.8% | SK-MEL-28 melanoma 88.5% | SK-MEL-2 melanoma 93.7% | EKVX NSCLC 69% | SN12C renal 80.5% | UO-31 renal 86.7% | TK-10 renal 87.3% | ACHN renal 89.3% | CAKI-1 renal 94% | CCRF-CEM leukemia 82.9% | MOLT-4 leukemia 61%

O=S(=O)(NCCNc1nccc(-c2c(-c3cccc(F)c3)nc3sccn23)n1)c1ccc(Br)cc1
inactive: HCT-15 colon 29.2% | HT29 colon 28.2% | SNB-75 CNS 75.3% | SNB-19 CNS 59.3% | U251 CNS 53.4% | PC-3 prostate 51% | SK-MEL-5 melanoma 31.5% | UACC-62 melanoma 35.8% | LOX IMVI melanoma 38.5% | SK-MEL-28 melanoma 69.1% | SK-MEL-2 melanoma 71.7% | EKVX NSCLC 59.5% | SN12C renal 42.9% | UO-31 renal 21.2% | TK-10 renal 68.8% | ACHN renal 30.2% | CAKI-1 renal 35.1% | CCRF-CEM leukemia 51% | MOLT-4 leukemia 35.7%

COc1cc(NC(C)CCCNC(=O)CCC(=O)NCCCNCCCCCCCCCCNCCCNC(=O)CCC(=O)NCCCC(C)Nc2cc(OC)cc3cccnc23)c2ncccc2c1 (centres undefined)
inactive: HCT-15 colon 99.1% [8 µM] | HT29 colon 73.6% [8 µM] | SNB-75 CNS 59.1% [8 µM] | SNB-19 CNS 60.5% [8 µM] | U251 CNS 50.8% [8 µM] | PC-3 prostate 78.2% [8 µM] | SK-MEL-5 melanoma 91% [8 µM] | UACC-62 melanoma 89.4% [8 µM] | LOX IMVI melanoma 51.1% [8 µM] | SK-MEL-28 melanoma 86.8% [8 µM] | SK-MEL-2 melanoma 93.4% [8 µM] | EKVX NSCLC 73.7% [8 µM] | SN12C renal 41.3% [8 µM] | UO-31 renal 96.3% [8 µM] | TK-10 renal 100% [8 µM] | ACHN renal 96.7% [8 µM] | CAKI-1 renal 97.3% [8 µM] | CCRF-CEM leukemia 66.6% [8 µM] | MOLT-4 leukemia 76.8% [8 µM]

CC1=CCC(OC(=O)C(C)(O)CCC(O)(C(=O)OC2(C)C=CC(O)(C(C)C)CC2)C(C)C)(C(C)C)CC1 (centres undefined)
inactive: HCT-15 colon 103% | HT29 colon 104% | SNB-75 CNS 92.5% | SNB-19 CNS 102% | U251 CNS 98.3% | PC-3 prostate 113% | SK-MEL-5 melanoma 101% | UACC-62 melanoma 98.1% | LOX IMVI melanoma 101% | SK-MEL-28 melanoma 114% | SK-MEL-2 melanoma 108% | EKVX NSCLC 99% | SN12C renal 98.9% | UO-31 renal 88.6% | TK-10 renal 95.6% | ACHN renal 111% | CAKI-1 renal 95% | CCRF-CEM leukemia 102% | MOLT-4 leukemia 109%

O=c1[nH]nc(-c2ccccc2)c2sc3ncc(-c4ccc(Br)cc4)n3c12
active: HT29 colon 9.13%
inactive: HCT-15 colon 94.5% | SNB-75 CNS 19.7% | SNB-19 CNS 44.7% | U251 CNS 38.9% | PC-3 prostate 50.2% | SK-MEL-5 melanoma 78.9% | UACC-62 melanoma 47.5% | LOX IMVI melanoma 36.9% | SK-MEL-28 melanoma 57.6% | SK-MEL-2 melanoma 18.4% | EKVX NSCLC 67.3% | SN12C renal 46.1% | UO-31 renal 73.3% | TK-10 renal 109% | ACHN renal 75.7% | CAKI-1 renal 56.1% | CCRF-CEM leukemia 22.4% | MOLT-4 leukemia 41.7%

Cn1nc(CC#N)c2c(=N)n(N)cnc21
inactive: HCT-15 colon 111% | HT29 colon 116% | SNB-75 CNS 87.4% | SNB-19 CNS 111% | U251 CNS 99.4% | PC-3 prostate 96.2% | SK-MEL-5 melanoma 111% | UACC-62 melanoma 103% | LOX IMVI melanoma 103% | SK-MEL-28 melanoma 121% | SK-MEL-2 melanoma 113% | EKVX NSCLC 94.4% | SN12C renal 98.6% | UO-31 renal 80.1% | TK-10 renal 104% | ACHN renal 108% | CAKI-1 renal 95.3% | CCRF-CEM leukemia 126% | MOLT-4 leukemia 94.7%

Cc1cc(C)c(S(=O)(=O)Oc2ccccc2[N+](=O)[O-])c(C)c1
inactive: HCT-15 colon 15.8% | SNB-19 CNS 33.1% | U251 CNS 29.7% | PC-3 prostate 20.7% | UACC-62 melanoma 24.5% | LOX IMVI melanoma 43.4% | SK-MEL-28 melanoma 50.6% | EKVX NSCLC 48.2% | SN12C renal 35.6% | UO-31 renal 22.8% | TK-10 renal 33.9% | ACHN renal 37.4% | CAKI-1 renal 24% | CCRF-CEM leukemia 20.6% | MOLT-4 leukemia 34.6%
active: HT29 colon 3.94% | SNB-75 CNS -18.4% | SK-MEL-5 melanoma 6.18% | SK-MEL-2 melanoma 7.67%

CCc1ccc(CNc2ccc(N3CCOCC3)c(C(=O)O)c2)cc1
inactive: HCT-15 colon 104% | HT29 colon 96.4% | SNB-75 CNS 99.2% | SNB-19 CNS 107% | U251 CNS 103% | PC-3 prostate 106% | SK-MEL-5 melanoma 102% | UACC-62 melanoma 102% | LOX IMVI melanoma 96.8% | SK-MEL-28 melanoma 107% | SK-MEL-2 melanoma 82.7% | EKVX NSCLC 98.3% | SN12C renal 108% | UO-31 renal 89.5% | TK-10 renal 94% | ACHN renal 103% | CAKI-1 renal 97.2% | CCRF-CEM leukemia 102% | MOLT-4 leukemia 99.2%

CC(=O)CCC(=O)OCc1cc(=O)c(O)co1
inactive: HCT-15 colon 98.2% | HT29 colon 101% | SNB-75 CNS 104% | SNB-19 CNS 104% | U251 CNS 107% | PC-3 prostate 98.7% | SK-MEL-5 melanoma 105% | UACC-62 melanoma 103% | LOX IMVI melanoma 94.6% | SK-MEL-28 melanoma 98.1% | SK-MEL-2 melanoma 113% | EKVX NSCLC 109% | SN12C renal 104% | UO-31 renal 97.1% | TK-10 renal 98.5% | ACHN renal 101% | CAKI-1 renal 102% | CCRF-CEM leukemia 98% | MOLT-4 leukemia 102%

O=C(c1nc2ccccc2[nH]1)C1C(c2ccc(Cl)cc2)C2CC3CCCC[C@H]3N2[C@@]12C(=O)Nc1cc(Cl)ccc12 (some centres undefined)
active: MOLT-4 leukemia 7.41%
inactive: HCT-15 colon 30.2% | HT29 colon 26% | SNB-75 CNS 34.4% | SNB-19 CNS 59% | U251 CNS 49.3% | PC-3 prostate 31.9% | SK-MEL-5 melanoma 50.1% | UACC-62 melanoma 59.3% | LOX IMVI melanoma 35% | SK-MEL-28 melanoma 72% | SK-MEL-2 melanoma 66.7% | EKVX NSCLC 34.5% | SN12C renal 48% | UO-31 renal 20.1% | TK-10 renal 46.4% | ACHN renal 40.5% | CAKI-1 renal 20.6% | CCRF-CEM leukemia 30.2%

CCOC(=O)/C(C#N)=C1/NNC(=Nc2cccnc2)S1
inactive: HCT-15 colon 101% | HT29 colon 98.3% | SNB-75 CNS 92% | SNB-19 CNS 95.9% | U251 CNS 94.1% | PC-3 prostate 88.6% | SK-MEL-5 melanoma 98.6% | UACC-62 melanoma 95.5% | LOX IMVI melanoma 95.7% | SK-MEL-28 melanoma 105% | SK-MEL-2 melanoma 107% | EKVX NSCLC 98.7% | SN12C renal 98.6% | UO-31 renal 92.1% | TK-10 renal 102% | ACHN renal 100% | CAKI-1 renal 97.1% | CCRF-CEM leukemia 106% | MOLT-4 leukemia 106%

O=C1c2ccc3c4c(ccc(c24)C(=O)N1CCCNCc1ccccc1F)C(=O)N(CCCNCc1ccccc1F)C3=O
active: HCT-15 colon -60.6% | HT29 colon -77% | SNB-75 CNS -98.2% | SNB-19 CNS -64.3% | U251 CNS -85.6% | PC-3 prostate -59.1% | SK-MEL-5 melanoma -96.2% | UACC-62 melanoma -57.6% | LOX IMVI melanoma -71.9% | SK-MEL-28 melanoma -93.6% | SK-MEL-2 melanoma -82.9% | EKVX NSCLC -56.5% | SN12C renal -75.7% | UO-31 renal -58% | TK-10 renal -85.8% | ACHN renal -47.1% | CAKI-1 renal -22.8% | CCRF-CEM leukemia -11.7% | MOLT-4 leukemia -28.9%

Nc1c(S(=O)(=O)O)cc2c3c(cccc13)C(=O)OC2=O
inactive: HCT-15 colon 95.9% | HT29 colon 106% | SNB-75 CNS 79.2% | SNB-19 CNS 99.7% | U251 CNS 97.8% | PC-3 prostate 106% | SK-MEL-5 melanoma 102% | UACC-62 melanoma 97.8% | LOX IMVI melanoma 94.3% | SK-MEL-28 melanoma 115% | SK-MEL-2 melanoma 51% | EKVX NSCLC 91.5% | SN12C renal 98.9% | UO-31 renal 86.7% | TK-10 renal 127% | ACHN renal 95.2% | CAKI-1 renal 79.9% | CCRF-CEM leukemia 102% | MOLT-4 leukemia 88.9%

NS(=O)(=O)c1ccc(Cn2c(SCC(=O)N/N=C/c3ccccc3O)nc3ccccc3c2=O)cc1
inactive: HCT-15 colon 75% | HT29 colon 86.3% | SNB-75 CNS 84.3% | SNB-19 CNS 55.6% | U251 CNS 43.1% | PC-3 prostate 67.9% | SK-MEL-5 melanoma 58.1% | UACC-62 melanoma 38.1% | LOX IMVI melanoma 16.1% | SK-MEL-28 melanoma 57.7% | SK-MEL-2 melanoma 36.6% | EKVX NSCLC 60.1% | SN12C renal 56.2% | UO-31 renal 61% | TK-10 renal 53.8% | ACHN renal 72.3% | CAKI-1 renal 54.2% | CCRF-CEM leukemia 23.2% | MOLT-4 leukemia 20.8%
